The results in this text go back to PubChem BioAssay (NCATS).

Results filed as inconclusive are left out. Active and inactive are the calls of the source. Unless noted, calls come from the whole dose curve; as a rule, active = well fitted curve in the direction sought with a large enough effect; inconclusive = small, poorly fitted or top-dose-only effect, or another doubt; inactive = no such curve, though single readings can be large; an effect the other way counts as inactive or inconclusive. Starred links: 1 amine or outer side, 2 acyl side, 3 side chain; linkers in the order of their positions; H or OH if unused. Positions of bridges follow the written chain, without caps; N, C: chain ends. Non-standard residues stand in square brackets, D forms with d. Residues, ends and D or L forms follow the SMILES beside them. *: point of attachment. X4 = NC1=N[C@@H](O)C[C@H]([C@H](N[*:1])C(=O)[*:2])N1; ΔAla(3-NHCONH2) = NC(=O)NC=C(N)C(=O)O; β3hOrn = NCCC[C@H](N)CC(=O)*; Dap = NC[C@H](N)C(=O)O

Assay [1] in a line: S16 Schwann cell PMP22 intronic element beta-lactamase assay (AID 624044; calls by dose curve;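 note: 0% = DMSO and -100% = potassium clavulanate positive control; nearly all actives have a fitted effect of over 15% in size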). Conditions: S16 rat Schwann cells, PMP22 element beta-lactamase FRET, 24 h; series mostly up to 17.1 µM. The method, boiled down: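 Beta-lactamase reporter under a PMP22 intronic regulatory element in stable S16 rat Schwann cells; 24 h compound exposure. 460 nm blue signal normalized between DMSO (0%) and potassium clavulanate, with 535 nm FRET tracking viability; curves classed by r2 and response.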

The subject of a further assay is CP262. As to the kind of experiment: qHTS profiling for inhibitors of Plasmodium falciparum proliferation (AID 504749). Note: nearly all actives have a fitted effect of over 60% in size. Note: potency is the fitted concentration of half-maximal effect. Conditions: P. falciparum in erythrocytes, SYBR Green DNA, 72 h; series mostly up to 12.8 µM. An outline of the steps: (§1)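 Quantitative HTS: compounds pinned into medium, infected erythrocytes added (0.3% parasitemia, 2.5% hematocrit), 72 h culture at 37 C under 5% CO2. Saponin/Triton lysis with SYBR Green I, overnight RT, then fluorescence read.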
(In general: In qHTS, concentration-response curves come from the screen itself.)

Assay [2] can be described thus: qHTS profiling of the MIPE4 collection as inhibitors of Plasmodium falciparum (3D7) proliferation (AID 743344; call rule not given here;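 note: scaled between DMSO vehicle wells and 0.29 µM artemisinin as full inhibition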). The conditions noted are these: P. falciparum 3D7 in erythrocytes, SYBR Green DNA fluorescence, 72 h; at 5.51 µM (top of the series) unless noted. The method, boiled down: (§2)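 Parasite DNA was quantified by SYBR Green I fluorescence (ex 485, em 535 nm) after overnight lysis in saponin/Triton buffer at room temperature. Cultures at 0.3% parasitemia and 2.5% hematocrit were first exposed to compound for 72 h at 37 C; signals were normalised to artemisinin (0.29 uM) and vehicle wells.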

Assay [3] is described as follows: qHTS profiling of the MIPE4 collection as inhibitors of Plasmodium falciparum (DD2) proliferation (AID 743345; call rule not given here). The conditions noted are these: P. falciparum Dd2 in erythrocytes, SYBR Green DNA, 72 h; at 5.51 µM (top of the series) unless noted. An outline of the steps:
as §2

A short description of assay [4]: qHTS profiling of the MIPE4 collection as inhibitors of Plasmodium falciparum (DD2) proliferation (Rep 2) (AID 743346; call rule not given here). Conditions: P. falciparum Dd2 in erythrocytes, SYBR Green DNA, 72 h; at 5.51 µM (top of the series) unless noted. The method, boiled down:
as §2

A short description of assay [5]: qHTS profiling of the MIPE4 collection as inhibitors of Plasmodium falciparum (HB3) proliferation (AID 743347; call rule not given here;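 note: plate controls were DMSO vehicle wells for no effect and artemisinin wells for full effect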). Conditions: P. falciparum HB3 in erythrocytes, SYBR Green DNA, 72 h; at 5.51 µM (top of the series) unless noted. An outline of the steps: as §2
Assay [6] is described as follows: Counterscreen for APE1 Inhibitors: Fluorescent Dye Displacement Validation Assay (AID 1707).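 Note: plate controls were ThO with dsDNA and no compound for no effect and ThO without dsDNA for full effect.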 Conditions: fluorescent dye displacement from DNA; series mostly up to 57.1 µM. The method, boiled down:
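Signal: ThO fluorescence (ex 480 nm/em 540 nm) on binding 50 nM dsDNA; displacement by test compound reduces it. Conditions: 250 nM dye, 50 mM Tris-HCl pH7.5, 2 mM MgCl2, 50mM NaCl, 0.01% Tween-20.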

The nature of assay [7]: qHTS for differential inhibitors of proliferation of Plasmodium falciparum line 7G8 (AID 1815).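 Note: potency is the fitted concentration of half-maximal effect; parasite growth measured after three days of incubation.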 The conditions noted are these: Plasmodium falciparum 7G8 proliferation inhibition; series mostly up to 28.7 µM.
Assay [8] can be described thus: qHTS for differential inhibitors of proliferation of Plasmodium falciparum line GB4 (AID 1816).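 Note: potency is the fitted concentration of half-maximal effect; parasite growth measured after 72 h incubation.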 Conditions: Potency: Plasmodium falciparum GB4 proliferation inhibition; series mostly up to 28.7 µM.
Assay [9] is described as follows: qHTS for differential inhibitors of proliferation of Plasmodium falciparum line 3D7 (AID 1876). Note: potency is the fitted concentration of half-maximal effect. The conditions noted are these: P. falciparum 3D7 proliferation inhibition; series mostly up to 28.7 µM.
Assay [10] can be described thus: qHTS for differential inhibitors of proliferation of Plasmodium falciparum line D10 (AID 1877).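 Note: potency is the fitted concentration of half-maximal effect; parasites grown with compound for 72 h before DNA staining.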 The conditions noted are these: series mostly up to 28.7 µM.
A short description of assay [11]: qHTS for differential inhibitors of proliferation of Plasmodium falciparum line W2 (AID 1883).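 Note: potency is the fitted concentration of half-maximal effect; parasites grown with compound for 72 h before lysis and staining.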 Conditions: Potency: Plasmodium falciparum W2 proliferation inhibition; series mostly up to 28.7 µM.
The nature of assay [12]: qHTS for differential inhibitors of proliferation of Plasmodium falciparum line HB3 (AID 1886).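 Note: potency is the fitted concentration of half-maximal effect; parasites grown with compound for 72 h before SYBR Green readout.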 Conditions: Potency: Plasmodium falciparum HB3 proliferation inhibition; series mostly up to 28.7 µM.
The target in assay [13] is ATP-dependent DNA helicase Q1 (Homo sapiens) (UniProt P46063). Briefly: qHTS Validation Assay for Inhibitors of RecQ-Like Dna Helicase 1 (RECQ1) (AID 2353).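 Note: plate controls were DMSO vehicle for no effect and enzyme-free control for full effect.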 The conditions noted are these: recombinant RECQ1 helicase DNA unwinding assay; series mostly up to 25.6 µM. The method, boiled down: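 RECQ1T1 50 nM; forked duplex (20 bp + 30-nt ss tails) 200 nM, ATP 2 mM final; pH 8.0, 2 mM MgCl2, 2.5 ug/ml poly(dI-dC); 15 min compound preincubation; discontinuous kinetic read over 2 h at RT.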

A short description of assay [14]: Quantitative high throughput screen for delayed death inhibitors of the malarial parasite plastid, 96 hour incubation (AID 488745). Note: potency is the fitted concentration of half-maximal effect; nearly all actives have a fitted effect of over 70% in size. The conditions noted are these: Plasmodium falciparum growth; series mostly up to 28.7 µM. An outline of the steps:
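Decreased firefly luciferase luminescence indicates inhibited growth of reporter-integrated P. falciparum after two generations (96 h, 37 C, 5% CO2). Infected erythrocytes at 0.1% parasitemia, 2% hematocrit, in Albumax-supplemented RPMI 1640.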

Assay [15] addresses M-phase phosphoprotein 8 (Homo sapiens) (UniProt Q99549). Briefly: qHTS Validation Assay for Inhibitors for MPP8 Chromodomain Interactions with Methylated Histone Tails (AID 488949). Note: potency is the fitted concentration of half-maximal effect; nearly all actives have a fitted effect of over 55% in size. The conditions noted are these: AlphaScreen MPP8 binding to H3K9me3 peptide; series mostly up to 114 µM. The method, boiled down:
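MPP8 (50 nM) was preincubated with biotinylated H3(1-18)K9me3 peptide (50 nM) in PBS pH 7.4, 0.01% Tween-20 for 30 min at room temperature, then with compounds for 30 min; binding was detected by AlphaScreen.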

In assay [16] the target is Thyrotropin receptor (Homo sapiens) (UniProt P16473). As to the kind of experiment: qHTS Assay for Antagonists of the Thyroid Stimulating Hormone Receptor (AID 488980). Note: 0% is about no effect. The conditions noted are these: TSHR-expressing cells, cAMP antagonist read-out; series mostly up to 57.5 µM. The method, boiled down: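 HEK293 cells transfected with human TSHR, suspended in HEPES-buffered HBSS with 70 uM RO 20-1724, were treated with compounds plus TSH at EC80 (4 nM final). cAMP was measured by competitive HTRF (cryptate anti-cAMP antibody, cAMP-d2 acceptor).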

The target of assay [17] is Thyrotropin-releasing hormone receptor (Homo sapiens) (UniProt P34981). As to the kind of experiment: qHTS for Small Molecule Agonists and Allosteric Enhancers of Human TRH Receptor: Validation Screen for Agonists (AID 493127;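 active = calcium activation more than 3 SD above the typical response in the agonist read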;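 note: intracellular calcium rise by fluo-8 fluorescence before TRH EC20 addition; 0% is about no effect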). The conditions noted are these: TRH receptor agonist cell assay; at 2 µM; stronger effect = higher value. The method, boiled down:
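Compound-evoked intracellular calcium release in fluo-8-loaded TRHR cells, read kinetically on FDSS (Ex 480/Em 530, 1 s/cycle) after 23 nL pintool transfer. Agonist phase preceded 10 nM TRH EC20 addition.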

For assay [18], the target named is Galactokinase (Homo sapiens) (UniProt P51570). As to the kind of experiment: qHTS Validation Assay for Inhibitors of Human Galactokinase (GALK) (AID 493189). Note: 0% is about no effect. Conditions: purified human GALK enzyme activity, qHTS 7-point titration; series mostly up to 57.5 µM. The method, boiled down: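 GALK (5 nM) with 35 uM ATP and 100 uM galactose in HEPES pH8.0, MgCl2, NaCl, DTT, BSA; 1 h at room temperature. Residual ATP read by Kinase-Glo Plus luminescence after 10 min.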

Assay [19] can be described thus: qHTS profiling for inhibitors of Plasmodium falciparum proliferation (AID 504749). Note: nearly all actives have a fitted effect of over 60% in size. Note: potency is the fitted concentration of half-maximal effect. The conditions noted are these: P. falciparum in erythrocytes, SYBR Green DNA, 72 h. The method, boiled down:
as §1

Sequence of Thyrotropin-releasing hormone receptor (Homo sapiens) (P34981 whole entry, looked up): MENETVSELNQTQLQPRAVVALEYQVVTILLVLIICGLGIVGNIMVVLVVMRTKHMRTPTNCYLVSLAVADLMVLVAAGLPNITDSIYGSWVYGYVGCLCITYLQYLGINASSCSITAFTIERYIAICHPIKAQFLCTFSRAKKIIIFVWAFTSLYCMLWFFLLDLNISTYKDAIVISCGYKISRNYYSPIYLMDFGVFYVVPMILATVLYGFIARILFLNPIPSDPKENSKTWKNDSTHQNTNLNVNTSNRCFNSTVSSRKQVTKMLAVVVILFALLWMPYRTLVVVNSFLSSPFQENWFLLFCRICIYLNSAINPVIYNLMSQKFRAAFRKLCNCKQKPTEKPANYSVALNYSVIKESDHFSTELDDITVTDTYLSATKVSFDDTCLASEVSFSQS
Sequence of Thyrotropin receptor (Homo sapiens) (P16473 whole entry, looked up): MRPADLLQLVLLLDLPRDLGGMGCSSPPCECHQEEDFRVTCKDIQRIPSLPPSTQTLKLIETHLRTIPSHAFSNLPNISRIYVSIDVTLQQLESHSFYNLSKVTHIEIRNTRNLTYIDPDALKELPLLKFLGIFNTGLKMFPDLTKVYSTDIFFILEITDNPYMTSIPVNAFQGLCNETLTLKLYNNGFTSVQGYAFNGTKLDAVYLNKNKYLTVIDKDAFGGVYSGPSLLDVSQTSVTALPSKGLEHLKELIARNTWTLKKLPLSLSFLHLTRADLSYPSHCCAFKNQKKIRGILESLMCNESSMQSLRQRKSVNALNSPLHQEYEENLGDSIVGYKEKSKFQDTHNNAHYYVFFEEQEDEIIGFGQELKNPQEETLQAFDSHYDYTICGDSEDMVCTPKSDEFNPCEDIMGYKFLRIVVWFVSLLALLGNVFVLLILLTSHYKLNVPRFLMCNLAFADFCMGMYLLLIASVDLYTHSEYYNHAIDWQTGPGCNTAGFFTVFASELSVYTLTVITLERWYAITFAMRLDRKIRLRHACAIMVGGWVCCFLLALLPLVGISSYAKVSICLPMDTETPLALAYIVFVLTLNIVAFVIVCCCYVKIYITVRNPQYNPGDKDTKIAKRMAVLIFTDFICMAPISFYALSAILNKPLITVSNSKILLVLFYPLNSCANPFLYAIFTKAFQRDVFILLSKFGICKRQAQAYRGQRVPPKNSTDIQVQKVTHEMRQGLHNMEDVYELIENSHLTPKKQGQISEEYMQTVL
Sequence of M-phase phosphoprotein 8 (Homo sapiens) (Q99549 whole entry, looked up): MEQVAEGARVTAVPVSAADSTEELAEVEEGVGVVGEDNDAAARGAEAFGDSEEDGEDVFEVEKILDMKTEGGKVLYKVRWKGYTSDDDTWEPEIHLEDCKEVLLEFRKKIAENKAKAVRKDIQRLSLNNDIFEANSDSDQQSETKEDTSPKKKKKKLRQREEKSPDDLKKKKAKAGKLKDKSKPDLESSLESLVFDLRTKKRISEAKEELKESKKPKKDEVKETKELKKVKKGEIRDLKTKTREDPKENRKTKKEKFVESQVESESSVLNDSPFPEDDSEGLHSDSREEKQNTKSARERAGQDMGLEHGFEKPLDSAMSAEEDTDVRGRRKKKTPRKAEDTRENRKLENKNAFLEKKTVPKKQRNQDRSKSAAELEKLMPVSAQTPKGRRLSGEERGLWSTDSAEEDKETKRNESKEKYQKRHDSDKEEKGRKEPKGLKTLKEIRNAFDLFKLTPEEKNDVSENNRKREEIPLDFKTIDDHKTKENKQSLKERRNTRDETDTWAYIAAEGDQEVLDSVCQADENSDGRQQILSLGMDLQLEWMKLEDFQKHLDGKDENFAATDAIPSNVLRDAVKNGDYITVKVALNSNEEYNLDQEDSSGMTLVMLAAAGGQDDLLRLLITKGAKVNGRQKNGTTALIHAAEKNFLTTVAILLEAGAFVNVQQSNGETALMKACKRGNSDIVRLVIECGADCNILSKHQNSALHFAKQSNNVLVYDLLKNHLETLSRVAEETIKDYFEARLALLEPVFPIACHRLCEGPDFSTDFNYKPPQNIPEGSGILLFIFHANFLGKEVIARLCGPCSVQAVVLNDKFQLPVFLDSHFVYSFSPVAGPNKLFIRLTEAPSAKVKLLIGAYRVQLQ
Sequence of Galactokinase (Homo sapiens) (P51570 whole entry, looked up): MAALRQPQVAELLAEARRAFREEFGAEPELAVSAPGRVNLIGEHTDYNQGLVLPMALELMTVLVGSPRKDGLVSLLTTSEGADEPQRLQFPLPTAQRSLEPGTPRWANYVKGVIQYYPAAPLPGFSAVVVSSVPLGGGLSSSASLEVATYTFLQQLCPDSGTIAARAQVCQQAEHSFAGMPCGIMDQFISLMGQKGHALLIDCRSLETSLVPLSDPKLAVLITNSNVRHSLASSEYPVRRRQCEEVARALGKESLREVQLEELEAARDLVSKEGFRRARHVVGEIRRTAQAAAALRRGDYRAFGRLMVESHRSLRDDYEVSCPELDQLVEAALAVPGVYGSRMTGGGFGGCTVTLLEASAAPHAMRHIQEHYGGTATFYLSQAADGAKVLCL
Sequence of ATP-dependent DNA helicase Q1 (Homo sapiens) (P46063 whole entry, looked up): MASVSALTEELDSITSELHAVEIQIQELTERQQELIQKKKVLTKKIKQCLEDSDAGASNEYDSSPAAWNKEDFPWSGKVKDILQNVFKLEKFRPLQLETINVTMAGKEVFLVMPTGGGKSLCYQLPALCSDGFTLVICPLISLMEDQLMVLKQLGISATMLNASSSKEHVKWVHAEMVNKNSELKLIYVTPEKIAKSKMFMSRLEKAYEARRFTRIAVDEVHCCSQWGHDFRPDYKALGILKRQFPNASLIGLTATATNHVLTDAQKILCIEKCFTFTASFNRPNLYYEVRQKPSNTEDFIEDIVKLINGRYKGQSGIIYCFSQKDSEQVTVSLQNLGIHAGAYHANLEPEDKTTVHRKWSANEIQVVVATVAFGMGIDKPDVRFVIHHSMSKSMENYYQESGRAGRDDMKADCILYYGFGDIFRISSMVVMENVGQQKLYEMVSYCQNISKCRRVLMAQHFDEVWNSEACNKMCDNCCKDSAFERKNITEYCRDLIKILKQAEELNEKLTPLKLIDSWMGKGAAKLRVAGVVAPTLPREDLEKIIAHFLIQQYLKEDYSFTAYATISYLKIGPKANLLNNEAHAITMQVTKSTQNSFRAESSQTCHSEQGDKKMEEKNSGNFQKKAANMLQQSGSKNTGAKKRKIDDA

On to `COc1cc(/C=C/C(=O)/C=C(O)/C=C/c2ccc(O)c(OC)c2)ccc1O`, for which the call in assay [1] was inactive. For the same compound, the Potency result with CP262 is “inactive”.

Take `NCCC[C@H](N)CC(=O)N[C@H]1CNC(=O)[C@H]([C@H]2C[C@H](O)N=C(N)N2)NC(=O)C(=CNC(N)=O)NC(=O)[C@H](CO)NC(=O)[C@H](CO)NC1=O` (β3hOrn-[Dap]SS[ΔAla(3-NHCONH2)][X4]; lactam 1-C): the parasite growth, % of DMSO control in [2] amounted to 66.2%. For the same compound, the parasite growth remaining, % of DMSO control (lower = more inhibition) in assay [3] is 79.9%. Moreover, the parasite growth, % of control (lower = inhibition) in assay [4] is 92.5%. The same compound gave a growth, % of control in assay [5] of 71.8%.

For `NC(=NCc1ccc(Cl)c(Cl)c1)NC(=O)c1nc(Cl)c(N)nc1N`, the compound was classed as inactive in [6], in [13], in assay [16] and in assay [18]. In addition, the Potency in assay [7] was 562 nM (active); in assay [8] it was 891 nM (active); in [9], 282 nM (active); in assay [10], 398 nM (active); in [11] it was 1000 nM (active); in [12], 501 nM (active). Further, the figures for the Potency in assay [14] and in assay [15] were 586 nM (active) and 50100 nM (active), respectively. The activation in assay [17] is 4.94% (inactive).

Regarding `Cc1cc(/C=C\c2ccc3cc(N(C)C)ccc3[n+]2C)c(C)n1-c1ccccc1`, the Potency in assay [19] (parasite line A) and in assay [19] (parasite line B) was 1580 nM (active) each time.

Consider `CC#C[C@]1(O)CC[C@H]2C3CCC4=CC(=O)CCC4=C3[C@@H](c3ccc(N(C)C)cc3)C[C@@]21C` (some centres undefined), for which the compound was called inactive in assay [6], in [13], in assay [16] and in assay [18]. Further, the Potency in assay [7] is 3980 nM (active); in assay [8] it was 11200 nM (active); in assay [9], 10000 nM (active); in [10], 10000 nM (active); in assay [11] it was 5010 nM (active); in assay [12] it was 12600 nM (active). The Potency is 11700 nM (active) in [14] and 15800 nM (active) in assay [15]. Further, the activation in assay [17] was 28.5% (inactive).
